“And” between values parts separate entries of the source, which are not always exact repeats. Equal entries are not always repeated. Results filed as inconclusive are left out. Where a structure was tested more than once in an assay, its records may differ in their call. Unmarked numbers belong to inactive results. The source made the active and inactive calls. The call rests on the fitted dose curve; in most records, active means well fitted curve in the direction sought with a large enough effect; inconclusive means small, poorly fitted or top-dose-only effect, or another doubt; inactive means no such curve, though single readings can be large; an effect the other way counts as inactive or inconclusive.

One assay relates to MKL-1. As to the kind of experiment: qHTS assay to identify novel small-molecules to repurpose for Merkel cell carcinoma treatment (AID 1296009). Further: nearly all actives have a fitted effect of over 60% in size. Further: potency means the concentration at half of the fitted maximal effect. The note with it: MCC and control cell lines, CellTiter-Glo viability, 72 h; series mostly up to 46 µM. A digest of the protocol: (§1)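 Dose-response viability screen; 72 hr exposure at 37 degree celsius; CellTiter-Glo added, 10 min room temperature, luminescence read; RLUs scaled between no-cell and DMSO wells.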

The test system of another assay is MKL-2. The description is as above. As to conditions: MCC and control cell lines, CellTiter-Glo viability, 72 h; series mostly up to 46 µM. The gist of the method:
as §1
(In general: In ATP-based viability assays light output follows the ATP content of the culture.)

The next assay deals with NIH3T3. The description is as above. As to conditions: MCC and control cell lines, CellTiter-Glo viability, 72 h; at 44.8 µM (top of the series) unless noted. The gist of the method:
as §1

Another assay has as its system UISO. Described as above. The note with it: MCC and control cell lines, CellTiter-Glo viability, 72 h; series mostly up to 46 µM. The gist of the method: as §1
The subject of another assay is WaGa. Described as above. As to conditions: MCC and control cell lines, CellTiter-Glo viability, 72 h; series mostly up to 46 µM. The gist of the method: as §1
A further assay deals with C33A. As to the kind of experiment: Primary qHTS to identify gynecologic anti-cancer compounds using libraries of approved drugs and bioactive compounds (AID 1345084). Further: nearly all actives have a fitted effect of over 55% in size. As to conditions: Gynecologic cancer cell panel viability, ATPlite luminescence, 48 h; series mostly up to 57.5 µM. A digest of the protocol: (§2)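 Luminescence from the ATPlite ATP-monitoring reagent indicates viable cell number; lower signal means cytotoxicity. Cells received compound 16 h after seeding and were exposed for 48 h across five concentrations.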

Another assay concerns CAOV3. Described as above. The note with it: Gynecologic cancer cell panel viability, ATPlite luminescence, 48 h; series mostly up to 57.5 µM. A digest of the protocol:
as §2

Another assay deals with CASKI. The assay is described as above. As to conditions: Gynecologic cancer cell panel viability, ATPlite luminescence, 48 h; series mostly up to 57.5 µM. A digest of the protocol: as §2
Another assay deals with Es-2. Described as above. As to conditions: Gynecologic cancer cell panel viability, ATPlite luminescence, 48 h; series mostly up to 57.5 µM. A digest of the protocol: as §2
A further assay relates to HeLa. The assay is described as above. As to conditions: Gynecologic cancer cell panel viability, ATPlite luminescence, 48 h; series mostly up to 57.5 µM. A digest of the protocol: as §2
A further assay concerns Hek293T. The assay is described as above. The note with it: Gynecologic cancer cell panel viability, ATPlite luminescence, 48 h, control line for the selectivity index; series mostly up to 57.5 µM. A digest of the protocol:
as §2

A further assay deals with JEG-3. Described as above. The note with it: Gynecologic cancer cell panel viability, ATPlite luminescence, 48 h; series mostly up to 57.5 µM. The gist of the method: as §2
The subject of a further assay is OV90. The assay is described as above. The note with it: Gynecologic cancer cell panel viability, ATPlite luminescence, 48 h; series mostly up to 57.5 µM. The gist of the method:
as §2

For the next assay, the system named is PA-1. Described as above. As to conditions: Gynecologic cancer cell panel viability, ATPlite luminescence, 48 h; series mostly up to 57.5 µM. A digest of the protocol:
as §2

For another assay, the system named is SKOV3. Described as above. As to conditions: Gynecologic cancer cell panel viability, ATPlite luminescence, 48 h; series mostly up to 57.5 µM. A digest of the protocol: as §2
A further assay has as its system Tov-21-G. The assay is described as above. As to conditions: Gynecologic cancer cell panel viability, ATPlite luminescence, 48 h; series mostly up to 57.5 µM. A digest of the protocol: as §2
Another assay has as its system Tov112D. Described as above. The note with it: Gynecologic cancer cell panel viability, ATPlite luminescence, 48 h; series mostly up to 57.5 µM. The gist of the method: as §2
The test system of another assay is astro. As to the kind of experiment: Drug repurposing screens with cells derived from glioblastoma tumor samples (AID 1345199). Further: nearly all actives have a fitted effect of over 40% in size. Further: potency means the concentration at half of the fitted maximal effect. As to conditions: viability, ATP luminescence, 48 h; series mostly up to 45.9 µM. A digest of the protocol:
(§3)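 Primary testing used CD133+ neurospheres from four GBM patients, seven concentrations, 48 h exposure and ATP-based viability; confirmation added three slower-growing patient lines.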

Test in assay [1]: as above
As to conditions: GBM patient neurospheres viability, ATP luminescence, 48 h. The gist of the method: as §3

Assay [2] in a line: qHTS assay to identify inhibitors of the type 1 interferon - major histocompatibility complex class I in skeletal muscle: Counter screen cell viability and HiBit confirmation (AID 1347412). Further: nearly all actives have a fitted effect of over 60% in size. The note with it: iHSKM muscle cells + IFN-b, HiBiT or CellTiter-Glo, 24 h, at 45.9 µM (top of the series). The gist of the method: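 Luminescence read-out: Nano-Glo HiBiT lytic signal from C-terminally HiBiT-tagged HLA-B in CRISPR-edited human myoblasts, plus CellTiter Glo ATP as viability counter screen. IFN-beta 4.0 ng/ml; 24 hrs treatment at 37 C, 5% CO2.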
(qHTS replaces the single test concentration by a dilution series.)

The mark [3] stands for this setting: at 45.9 µM (top of the series), tumour line B.
Where [4] appears, read: at 45.9 µM (top of the series), tumour line D.
Where [5] appears, read: at 46.1 µM (top of the series), tumour line C.
On the % scale 0 is the no-effect control and ±100 the full control effect.

Take `Cc1nc(-c2ccc(OCC(C)C)c(C#N)c2)sc1C(=O)O`: the Potency result in the assay with MKL-1, in the assay with MKL-2, in the assay with UISO, in the assay on WaGa and in the assay on C33A was “inactive” each time. Besides, the outcome in the assay with NIH3T3 was inactive.

Consider `COCCCOc1ccnc(CS(=O)c2nc3ccccc3[nH]2)c1C` (stereo not drawn), for which the Potency result in the assay with MKL-1, in the assay with MKL-2, in the assay with UISO, in the assay on WaGa, in the assay with C33A and in the assay with CAOV3 was “inactive” each time. Moreover, the Potency entry with CASKI, in the assay on Es-2, in the assay on HeLa, in the assay with Hek293T, in the assay on JEG-3 and with OV90 was “inactive” throughout. Moreover, the Potency result with PA-1, in the assay on SKOV3, in the assay with Tov-21-G and with Tov112D was “inactive” throughout. In addition, the outcome in the assay with NIH3T3 was inactive. Moreover, in the assay on astro, the Potency is 22.4 µM (active).

As to `CCN(CCO)CCCC(C)Nc1ccnc2cc(Cl)ccc12` (stereo not drawn), the Potency with MKL-1 is 3.72 µM (active); in the assay on WaGa, 2.35 µM (active); in [1] (tumour line A), 11.2 µM (active). Further, the activity change, negative = cytotoxicity with MKL-1 is 15.4% [at 4.84 µM]; in the assay on WaGa, 15.3% [at 4.84 µM]; in the assay on C33A it was 4.86% [at 6.55 µM] and 0.75% [at 6.55 µM]; with CAOV3, 21.3% [at 6.55 µM] and 5.51% [at 6.55 µM]; in the assay on CASKI, 22.4% [at 6.55 µM] and 10.4% [at 6.55 µM]; with Es-2, -1.37% [at 6.55 µM] and -0.815% [at 6.55 µM]. Further, the activity change, negative = cytotoxicity was 2.67% [at 6.55 µM] and -11.2% [at 6.55 µM] with HeLa; 9.38% [at 6.55 µM] and 2.44% [at 6.55 µM] in the assay with Hek293T; -0.0768% [at 6.55 µM] and 4.75% [at 6.55 µM] in the assay with JEG-3; -3.69% [at 6.55 µM] with OV90; 16.5% [at 6.55 µM] and 2.35% [at 6.55 µM] in the assay with PA-1; -2.72% [at 6.55 µM] and 0.445% [at 6.55 µM] with SKOV3. Moreover, the activity change, negative = cytotoxicity with Tov-21-G is 2.96% [at 6.55 µM] and -2.5% [at 6.55 µM]; in the assay with Tov112D, 10.4% [at 6.55 µM] and 2.64% [at 6.55 µM]. For the same compound, the Potency result in the assay on MKL-2, with UISO and with astro was “inactive” throughout. The outcome in the assay with NIH3T3 is “inactive [at 4.96 µM]”. Also, the activity, negative = cell killing was -10.8% in assay [1] (setting [3]), -19.9% in assay [1] (setting [4]) and 3.19% in [1] (setting [5]).

On to `Clc1ccc(C(Cn2ccnc2)OCc2ccc(Sc3ccccc3)cc2)c(Cl)c1` (stereo not drawn), for which the Potency result with MKL-1, in the assay with MKL-2, in the assay on UISO, in the assay on WaGa, with C33A and in the assay on CAOV3 was “inactive” in each case. For the same compound, the Potency result in the assay on CASKI, in the assay on Es-2, in the assay on HeLa, in the assay on Hek293T, with JEG-3 and in the assay on OV90 was “inactive” throughout. Moreover, the Potency result in the assay with PA-1, in the assay on SKOV3, with Tov-21-G and in the assay on Tov112D was “inactive” in each case. Also, the outcome with NIH3T3 was inactive. Besides, the activity change, negative = inhibition in assay [2] (HiBiT) was -10.3%; in assay [2] (Viability), -8.18%.

As to `Nc1ccc(S(N)(=O)=O)cc1`, the Potency result in the assay with MKL-1, in the assay on MKL-2, in the assay on UISO, in the assay on WaGa, in the assay on C33A and with CAOV3 was “inactive” in each case. For the same compound, the Potency result with CASKI, in the assay with Es-2, in the assay with HeLa, with Hek293T, in the assay on JEG-3 and in the assay with OV90 was “inactive” each time. Further, the Potency entry in the assay on PA-1, with Tov-21-G, with Tov112D and with astro was “inactive” each time. Moreover, the call in the assay with NIH3T3 was inactive. The activity, negative = cell killing was -13.5% in assay [1] (setting [3]); -7.18% in [1] (setting [4]); -12.5% in assay [1] (at 46 µM (top of the series), tumour line A); 10.5% in assay [1] (setting [5]).

Regarding `CCOC(=O)c1c(C)n(C)c2ccc(O)cc12`, the Potency result with MKL-1, in the assay on MKL-2, in the assay with UISO, in the assay on WaGa, with C33A and in the assay with CAOV3 was “inactive” throughout. Further, the Potency result in the assay on CASKI, in the assay on Es-2, with HeLa, in the assay with Hek293T, in the assay with JEG-3 and in the assay on OV90 was “inactive” throughout. The Potency result in the assay with PA-1, with SKOV3, in the assay with Tov-21-G, with Tov112D and with astro was “inactive” throughout. In addition, in the assay with NIH3T3, the compound was classed as inactive. Further, the values for the activity, negative = cell killing in assay [1] (setting [3]) and in assay [1] (setting [4]) were -14.1% and -23.4%, respectively.

The record behind these values is PubChem BioAssay (NCATS).
